Experimental findings from PubChem BioAssay (NCI) are described below.

Compounds without any hit were thinned out: in the full panel of roughly 83,000, 20% have a hit.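 Cell lines were cultured in 96-well plates, exposed to a single compound concentration, and assessed for percent growth 48 hours later.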 A number with no mark means an inactive call. Active and inactive are the calls of the source. How the source made its calls: active means growth percent below 10; inactive means the rest.

Assay in all cases: NCI-60 one-dose screen, 48 h (100 = growth as untreated, 0 = no growth, -100 = all killed)
Details in all cases: 10 µM

Test [1] has as its system NCI-H23 lung.
Test [2] deals with NCI-H226 lung.
The subject of test [3] is NCI-H322M lung.
Test [4] relates to HOP-62 NSCLC.
The subject of test [5] is NCI-H460 lung.
Test [6] has as its system HOP-92 NSCLC.
Test [7] has as its system NCI-H522 lung.
Test [8] has as its system A549/ATCC NSCLC.
The subject of test [9] is 786-0 renal.
Test [10] relates to COLO 205 colon.
Test [11] relates to DU-145 prostate.
The test system of test [12] is K-562 leukemia.
The subject of test [13] is MALME-3M melanoma.
For test [14], the system named is RXF 393 renal.
In test [15] the test system is SF-268 CNS.
Test [16] relates to SF-295 CNS.
The test system of test [17] is SF-539 CNS.
For test [18], the system named is UACC-257 melanoma.
For test [19], the system named is M14 melanoma.
Test [20] deals with MDA-MB-231 breast.

As to `Nc1nc(-c2ccccc2)cc(-c2cc3ccccc3nc2Cl)n1`, the growth in test [1] is 89.3%; in test [2] it was 78.1%; in test [3], 96.7%; in test [4] it was 89.4%; in [5], 81.5%; in test [6], 73.1%. Besides, the growth is 89.4% in test [7]; 91% in test [8]; 89.7% in test [9]; 110% in test [10]; 81.5% in [11]; 20% in test [12]. The growth in test [13] is 88.4%; in test [14] it was 85.2%; in test [15] it was 88.3%; in test [16], 78.6%; in [17] it was 78.5%; in test [18], 97.8%. The growth in test [19] was 84.2%.

Regarding `Cc1ccc(-c2cc(-c3cc4ccccc4nc3Cl)[nH]c(=O)n2)cc1`, the growth in test [1] was 10.1%; in test [2] it was -8.6% (active); in test [3] it was 32.1%; in test [4] it was -9.15% (active); in [5], 0.523% (active); in test [6], 5.62% (active). Also, the growth is -11.7% (active) in test [7]; 35.5% in test [8]; -22.6% (active) in test [9]; 24.7% in test [10]; 14.2% in [11]; 1.33% (active) in test [12]. For the same molecule, the growth in test [13] is 38.5%; in test [14], -33.9% (active); in test [15] it was 6.42% (active); in test [16], 16.2%; in test [17], -42.6% (active); in test [18], 47%.

Regarding `CN1C(=O)N(C)C2SC(N/N=C/C=C/c3ccccc3)=NC21` (stereo not given), the growth in test [1] was 84.9%; in [2] it was 79.3%; in [3], 93.9%; in test [4], 85.9%; in test [5] it was 94.5%; in test [6], 97.9%. The growth in test [7] was 56.1%; in [8], 87.5%; in test [9], 73.9%; in test [10] it was 122%; in [11], 84.2%; in test [12], 25.3%. The growth was 66.8% in [13]; 82.4% in [20]; 75.2% in test [15]; 72.7% in test [16]; 75.7% in test [17]; 83.1% in test [18]. The growth in [19] was 54.7%.

Consider `O=c1[nH]n(C(=S)N/N=C/c2ccc(F)cc2)c(=O)c2ccccc12`, for which the growth in [1] is 75.3%; in test [2], 71.9%; in [3] it was 83.9%; in test [4], 80.3%; in test [5], 55.9%; in [6] it was 77%. In addition, the growth in test [7] was 70%; in test [8], 82.4%; in test [9], 76.5%; in [10], 105%; in test [11], 68.9%; in [12], 11.2%. Moreover, the growth is 80.4% in test [13]; 57.3% in test [14]; 104% in [15]; 74.4% in [16]; -50.9% (active) in test [17]; 95% in test [18].

`CN1C(=O)N(C)C2SC(N/N=C/c3cccs3)=NC21` (stereo not given): the growth in test [1] was 38.4%; in test [2] it was 68.2%; in test [3], 69.3%; in test [4], 37.7%; in test [5], 13.2%; in test [6], 55.6%. Further, the growth was -14.6% (active) in [7]; 44.2% in [8]; 37.3% in test [9]; 26.8% in test [10]; 49.5% in [11]; 11.8% in test [12]. Also, the growth in test [13] was 24.6%; in test [20] it was 27.3%; in [15] it was 35.7%; in test [16] it was 7.99% (active); in [17], 4.32% (active); in test [18] it was 50.3%. Further, in test [19], the growth is 7.65% (active).

Take `CN1CCc2c(sc3ncnc(N/N=C/c4cn(-c5ccccc5)nc4-c4ccc(Br)cc4)c23)C1`: the growth in [1] was 8.68% (active); in test [2], 81.2%; in test [3], 33.5%; in [4], 54.6%; in test [5], 18.7%; in [6], 71.8%. For the same molecule, the growth in [7] was 54.7%; in test [8], 25.3%; in test [9] it was 65.7%; in test [10], 5.81% (active); in test [11], 56.2%; in [12], 18.5%. For the same molecule, the growth is 29.5% in [13]; 83.6% in test [14]; 67.2% in test [15]; 72.9% in test [16]; 15.7% in [17]; 29.9% in test [18]. In addition, the growth in test [19] was 19.4%.

Regarding `OCCCNc1oc(-c2ccccc2)nc1[P+](c1ccccc1)(c1ccccc1)c1ccccc1`, the growth in test [1] was -1.07% (active); in [2], -5.46% (active); in [3], 31.9%; in test [4], 17.9%; in test [5], 3.97% (active); in test [6], -24.1% (active). Also, the growth in [7] was 2.08% (active); in test [8], 29.6%; in test [9], 11.2%; in test [10], -52.3% (active); in test [11], 8.36% (active); in [12] it was 11.1%. Besides, the growth is -26% (active) in [13]; -8.13% (active) in [20]; 6.17% (active) in test [15]; 2.62% (active) in [16]; 4.68% (active) in test [17]; -10.3% (active) in test [18]. In addition, the growth in [19] was 10.1%.

Regarding `O=C(c1ccc([N+](=O)[O-])c([N+](=O)[O-])c1O)n1[nH]c(=O)c2ccccc2c1=O`, the growth in test [1] is 50.5%; in [2], 82.1%; in test [3], 85.8%; in [4], 75.5%; in test [5] it was 44.8%; in test [6] it was 78.6%. In addition, the growth in test [7] was 54.8%; in test [8], 77.6%; in [9] it was 97.7%; in [10], 124%; in test [11], 25.4%; in [12], 12.8%. Moreover, the growth is 71.7% in test [13]; 66.7% in test [14]; 76.9% in test [15]; 90.9% in test [16]; 66.6% in test [17]; 79.9% in test [18]. Further, in test [19], the growth was 78.6%.
